Bioassay records (PubChem)
Shown are actives, neighbours in structure and some others; about 2.5% of the full set was active somewhere.
Cruzain inh noDet: cruzain (T. cruzi) inhibition without detergent; purified cruzain, Z-FR-AMC fluorescence, no detergent; Potency, µM, without a hit: max response, negative = inhibition, hits mostly inhibitors; 200,000 tested, 2.3% active; AID 1476;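 note: plate controls were enzyme without inhibitor for no effect and buffer without enzyme for full effect; nearly all actives have a fitted effect of over 40% in size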
Target sequence (P25779 123-467 limits assumed): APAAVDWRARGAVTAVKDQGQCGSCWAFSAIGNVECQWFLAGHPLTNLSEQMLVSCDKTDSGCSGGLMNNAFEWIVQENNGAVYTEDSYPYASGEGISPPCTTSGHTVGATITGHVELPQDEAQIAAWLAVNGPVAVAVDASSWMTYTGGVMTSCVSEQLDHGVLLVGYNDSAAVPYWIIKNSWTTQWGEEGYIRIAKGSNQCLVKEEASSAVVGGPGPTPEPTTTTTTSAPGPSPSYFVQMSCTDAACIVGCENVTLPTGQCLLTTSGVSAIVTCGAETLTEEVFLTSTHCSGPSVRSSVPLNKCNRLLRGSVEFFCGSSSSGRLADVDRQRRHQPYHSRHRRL
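Detergent-free condition (0.00005% Triton X-100) in acetate buffer pH 5.5 with DTT. 1.5 nM enzyme and compound were pre-mixed 15 min, then 2 uM Z-FR-AMC substrate added; reaction progress from fluorescence change between first and third reads (60 s).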
Cruzain Triton: cruzain (T. cruzi) inhibition with detergent. purified cruzain, Z-FR-AMC fluorescence, 0.01% Triton. Potency, µM, for the others: max response, negative = inhibition, usual class: inhibitors. 200,000 tested, 0.43% active. AID 1478;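 note: plate controls were neutral wells for no effect and buffer without enzyme for full effect; nearly all actives have a fitted effect of over 40% in size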
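Cruzain (1.5 nM) preincubated 15 min at RT with compound in 100 mM sodium acetate pH 5.5, 5 mM DTT, 0.01% Triton X-100. Reaction started with 2 uM Z-FR-AMC; AMC fluorescence (ex 360/em 450 nm) change over 60 s gave rate.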
* hit, by the source's call; ? = inconclusive; ! = not active in a repeat. Calls come from the whole dose curve; as a rule, active = well fitted curve in the direction sought with a large enough effect; inconclusive = small, poorly fitted or top-dose-only effect, or another doubt; inactive = no such curve, though single readings can be large; an effect the other way counts as inactive or inconclusive. Potency is the fitted concentration of half-maximal effect.

SMILES	Cruzain inh noDet	Cruzain Triton
O=C1CC(=C2c3ccccc3-c3ccccc32)C(=O)N1CCCCN1CCN(c2ccccc2)CC1	16µM*	-16%
CCOc1ccc(CCNC(=O)Cn2ccc3cc(S(=O)(=O)N4CCCCCC4)ccc32)cc1	12%	-8%
c1ccc([C@H](CCN2CCCC2)c2ccccn2)cc1	5%	2%
O=C(Nc1cc(-c2nc3cc(Cl)ccc3o2)ccc1Cl)c1cc2ccccc2o1	-2%	1%
COC(=O)/C=C1\SC(=NC(=O)c2cccc(Cl)c2)NC1=O	-12%	14µM*
O=C(O)C1CC[C@@](C(=O)O)(c2ccccc2)c2ccccc21 (stereo partly specified)	-5%	1%
COc1c(O)cc2oc3cc(O)c(CC=C(C)C)c(O)c3c(=O)c2c1CC=C(C)C	?	2%
CCOC(=O)N1CCc2c(sc3c2c(=O)n(Cc2ccccc2)c(=O)n3Cc2cccc(Cl)c2)C1	7.9µM*	-3%
O=C(NC1=NCCS1)C12CC3CC(C1)CC(C(=O)NC1=NCCS1)(C3)C2	-7%	5%
O=C(Cc1coc2ccc3ccccc3c12)N1CCc2ccccc21	13µM*	3%
ClCC(Cl)CCl	3%	-1%
CC(C)(C)C(=O)NCCc1nc2ccccc2n1CCCCOc1ccc(Cl)cc1	?	-12%
N#Cc1cc(-c2ccccc2)nc(Oc2ccccc2)n1	-25%	16µM*
CC(C)Nc1ccc(-c2nc(-c3ccncc3)no2)cc1[N+](=O)[O-]	-25%	-5%
O=[N+]([O-])c1ccc(S(=O)(=O)N2CCn3cccc3C2c2ccccc2F)cc1 (stereo unspecified)	?	-8%
CCC(C)c1ccc(OCCn2cc(/C=N/NC(=O)CSc3nnc(C)s3)c3ccccc32)cc1 (stereo unspecified)	4µM*	1%
CC(/C=C1\SC(=S)N(NC(=O)c2ccc(C)cc2)C1=O)=C\c1ccccc1	32µM*	-6%
Cc1ccc(C)c(/C(=N\N=C(N)N)C2CC2)c1	-12%	0%
Cc1cc2c(cc1Cl)C(c1ccc3c(c1)OCO3)CC(=O)O2 (stereo unspecified)	-1%	0%
COc1cc(/C=N/NC(N)=S)ccc1OCC(=O)Nc1ccc(C)cc1	?	2.5µM*
C=C(C)[C@H]1CC[C@]2(CO)CC[C@]3(C)[C@@H](CC[C@H]4[C@@]5(C)CC[C@@H](O)C(C)(C)[C@@H]5CC[C@@]43C)[C@H]12	-16%	-2%
Cc1cccc2nc(-c3cccc(NS(=O)(=O)c4ccccc4)c3)cn12	7%	-7%
Cc1ccc(CNC(=O)CN2C(=O)CC(c3ccc(C)c(C)c3)=Nc3ccccc32)cc1	-1%	-4%
COc1ccc(C(=O)Nc2ccc3c(c2)CCCN3S(=O)(=O)c2ccc(C)cc2)cc1	?	-3%
CC(C)COc1ccc(C(=O)Nc2scc(-c3ccc(Cl)cc3Cl)c2C(N)=O)cc1	10µM*	-18%
SMILES	Cruzain inh noDet	Cruzain Triton
CCOC(=O)C1CCCN(C(=O)C2CCN(S(=O)(=O)c3c(C)noc3/C=C/c3ccc(C)cc3)CC2)C1 (stereo unspecified)	?	-7%
O=C(Nc1ccc(F)c(Cl)c1)C1CCN(S(=O)(=O)c2ccc3[nH]c(=O)ccc3c2)CC1	9%	-1%
CCN(CC)CC[n+]1ccc2c(C)c3[nH]c4ccccc4c3c(C)c2c1	-12%	-5%
Cc1cc(C)c(S(=O)(=O)Nc2ccc3c(c2)CCC3)c(C)c1	-8%	-8%
CCc1ccccc1	3%	4%
O=C(COC(=O)c1cc([N+](=O)[O-])ccc1NCc1ccccc1)NC1CCCc2ccccc21 (stereo unspecified)	25µM*	2%
COc1ccc(OCC(=O)NC(=S)Nc2ccc3c4c(cccc24)CC3)cc1	?	-12%
COc1ccccc1N/C(N)=N/c1nc(CSc2ccc(C)cc2)cc(=O)[nH]1	?	2%
CCOC(=O)C1CCCN(C(=O)Nc2ccccc2)C1 (stereo unspecified)	-16%	0%
CCOCCCn1c(SCC(=O)OCC)nc2c(sc3ccccc32)c1=O	10%	1%
Cc1ccc2nc(-c3ccc(S(=O)(=O)N4CCOCC4)cc3)cn2c1	-3%	-2%
Cn1c(C(=O)Nc2ccc3c(c2)OCCO3)cc2sccc21	?	-9%
Cc1cccc(OCC(=O)Nc2nc3ccc([N+](=O)[O-])cc3s2)c1	?	-1%
Cc1cc(-c2cccs2)c2c(N)c(C(=O)c3ccc4c(c3)OCO4)sc2n1	25µM*	-6%
CCOc1ccc(NC(=O)c2ccc3[nH]c(C)c(C)c3c2)cc1	-19%	-8%
Cc1ccc(CC(NC(=O)c2ccccc2)C(=O)N2CCCC2C(=O)O)cc1 (stereo unspecified)	0%	2%
COc1cc(OC)cc(C(=O)Oc2ccc(/C=N/Nc3nc4ccccc4s3)cc2OC)c1	13µM*	-7%
CCOC(=O)CCn1c(=O)c2cccn2c2cccnc21	5%	-5%
C=CCOC(=O)N[C@H](/C(C(=O)OC)=C(\C)NCc1ccccc1)c1ccc2c(c1)OCO2	-2%	5%
COCC(C)NC(=O)CSc1nc2ccccc2n1CCc1ccccc1 (stereo unspecified)	10%	0%
BrC(Br)C(Br)Br	10%	-5%
CN(C)S(=O)(=O)Oc1cccc(C(=O)Nc2ccc(Cl)c(Cl)c2)c1	5%	-3%
COc1cccc(Cn2c(=O)c(-c3ccc(Cl)cc3)nc3cnc(OC)nc32)c1	-6%	3%
O=C1NC(=S)S/C1=C\c1ccc(SCc2ccco2)o1	?	16µM*
O=C(N/N=C/c1c[nH]c2c1ccc1ccccc12)c1ccc([N+](=O)[O-])cc1	6.3µM*	-4%
SMILES	Cruzain inh noDet	Cruzain Triton
COc1ccc(-c2oc3ncn4nc(COc5ccc(C)cc5)nc4c3c2-c2ccc(OC)cc2)cc1	7%	2%
CCOC(=O)c1ccc2[nH]c(CSc3nnc(-c4cccc(F)c4)n3C)cc(=O)c2c1	-14%	4%
Cc1[nH]c2ccccc2c1/C=N/Nc1ccc([N+](=O)[O-])cc1S(=O)(=O)Nc1ccc(Cl)cc1	5µM*	5%
COc1ccc(N(C(=O)c2ccc(C(C)(C)C)cc2)S(=O)(=O)c2ccc(Cl)cc2)cc1	10µM*	-3%
CC(C)C(NS(=O)(=O)c1cccs1)C(=O)NCCN1CCN(c2ccccc2)CC1 (stereo unspecified)	25µM*	20µM*
O=C(Cn1c(=O)oc2cc(S(=O)(=O)N3CCCC3)ccc21)NC1CCCc2ccccc21 (stereo unspecified)	25µM*	-11%
COc1cccc(Cn2c(=O)n(-c3ccc(Br)cc3F)c(=O)c3sc4ccccc4c32)c1	13µM*	-5%
Cc1ccc(/C=C(\C#N)C(=O)Nc2cccc(Cl)c2)o1	10µM*	0%
O=C1C2=C(S[C@@H]3O[C@H](CO)[C@@H](O)[C@H](O)[C@H]3O2)C(=O)c2ccccc21	4%	4%
Cc1cccn2c(=O)c(/C=C(\C#N)c3nc4ccccc4s3)c(Oc3ccc(Br)cc3)nc12	-16%	-8%
CCc1ccc(-n2nc3ccc(NC(=O)c4ccc5c(c4)OCO5)cc3n2)cc1	10µM*	-1%
CCOc1ccc(C2CC(c3c(O)n(C4CCCCC4)c(=O)[nH]c3=O)=Nc3ccccc3S2)cc1 (stereo unspecified)	-5%	-8%
Cc1ccc2c(c1)CCCN2C(=O)c1ccc2c(c1)OCO2	6%	-3%
COc1ccc(NC(=O)C(NC(=O)/C=C\c2ccc3c(c2)OCO3)c2ccc(OC)cc2)cc1 (stereo unspecified)	?	-4%
